This is an account of results in article PMC7862700, “An all-to-all approach to the identification of sequence-specific readers for epigenetic DNA modifications on cytosine”.

Common to all, as to test: DAPPL (digital affinity profiling via proximity ligation, sequencing); 10 mM Tris-HCl pH 7.5, 50 mM NaCl, 1 mM DTT, 4% glycerol, room temperature, 30 min; GST-TFs on glutathione beads, 16-mer random dsDNA library, 0.1% formaldehyde crosslink after washing; high values mean tight binding
Conditions in all cases: protein: recombinant; tags: N-terminal GST; dsDNA, one strand shown

For one assay, the target named is T1, ERF (Homo sapiens, UniProt P50548 1-548).
T1 sequence: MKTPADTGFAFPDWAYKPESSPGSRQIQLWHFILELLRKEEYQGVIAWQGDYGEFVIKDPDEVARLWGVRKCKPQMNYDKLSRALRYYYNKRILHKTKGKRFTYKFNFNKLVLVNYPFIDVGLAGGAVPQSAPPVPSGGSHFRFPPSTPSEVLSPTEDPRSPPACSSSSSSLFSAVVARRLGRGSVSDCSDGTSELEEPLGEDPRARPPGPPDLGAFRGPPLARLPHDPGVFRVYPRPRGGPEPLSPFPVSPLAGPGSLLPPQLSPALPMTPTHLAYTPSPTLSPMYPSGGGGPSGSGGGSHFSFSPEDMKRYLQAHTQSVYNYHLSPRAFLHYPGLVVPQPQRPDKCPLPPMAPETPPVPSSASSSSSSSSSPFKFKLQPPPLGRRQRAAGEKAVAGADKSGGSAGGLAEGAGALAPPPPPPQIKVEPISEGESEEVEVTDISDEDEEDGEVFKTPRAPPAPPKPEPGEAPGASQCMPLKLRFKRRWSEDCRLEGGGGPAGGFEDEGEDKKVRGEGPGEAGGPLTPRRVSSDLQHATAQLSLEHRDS
The method, boiled down: (§1)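 Sequencing on an Illumina NextSeq500 followed washing, crosslinking with 0.1% formaldehyde, proximity ligation (BsaI/T4 ligase, 1 h, 37 °C) and PCR amplification of pools that had been incubated for 30 min at room temperature with 200 nmole of a random double-stranded 16-mer DNA library in Tris/NaCl/DTT/glycerol buffer. Each pool held DNA-barcoded human transcription factors, expressed in yeast as GST fusions and captured on glutathione beads, plus a tag-only sample. Binding signal is a hexamer's read frequency for a factor divided by its frequency in the tag-only sample.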

The target of another assay is T2, ETV3L (Homo sapiens, UniProt Q6ZN32 1-361).
T2 sequence: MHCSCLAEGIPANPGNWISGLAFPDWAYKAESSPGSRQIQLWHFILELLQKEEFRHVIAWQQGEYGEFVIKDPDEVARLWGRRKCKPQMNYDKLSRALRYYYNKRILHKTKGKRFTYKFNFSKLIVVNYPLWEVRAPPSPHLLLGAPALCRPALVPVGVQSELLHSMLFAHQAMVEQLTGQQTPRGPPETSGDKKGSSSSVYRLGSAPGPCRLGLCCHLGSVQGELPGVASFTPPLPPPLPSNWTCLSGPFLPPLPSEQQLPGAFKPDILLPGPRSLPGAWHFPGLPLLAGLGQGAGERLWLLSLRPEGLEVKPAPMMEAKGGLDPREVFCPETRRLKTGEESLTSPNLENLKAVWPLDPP
The method, boiled down:
as §1

A further assay concerns the target T3, ETS2 (Homo sapiens, UniProt P15036 1-469).
T3 sequence: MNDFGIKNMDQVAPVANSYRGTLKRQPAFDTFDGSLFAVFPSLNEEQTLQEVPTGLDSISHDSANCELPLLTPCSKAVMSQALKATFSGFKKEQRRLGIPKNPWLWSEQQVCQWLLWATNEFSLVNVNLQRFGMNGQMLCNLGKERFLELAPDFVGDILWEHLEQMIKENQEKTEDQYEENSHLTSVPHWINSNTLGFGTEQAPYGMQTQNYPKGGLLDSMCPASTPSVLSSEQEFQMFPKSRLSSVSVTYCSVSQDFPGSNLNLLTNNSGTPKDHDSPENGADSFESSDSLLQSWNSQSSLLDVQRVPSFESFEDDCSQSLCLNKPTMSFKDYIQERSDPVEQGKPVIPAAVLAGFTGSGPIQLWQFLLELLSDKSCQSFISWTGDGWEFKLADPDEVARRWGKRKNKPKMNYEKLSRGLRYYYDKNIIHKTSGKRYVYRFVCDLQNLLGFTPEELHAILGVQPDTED
The method, boiled down:
as §1

A further assay addresses T4, SPDEF (Homo sapiens, UniProt O95238 1-335).
T4 sequence: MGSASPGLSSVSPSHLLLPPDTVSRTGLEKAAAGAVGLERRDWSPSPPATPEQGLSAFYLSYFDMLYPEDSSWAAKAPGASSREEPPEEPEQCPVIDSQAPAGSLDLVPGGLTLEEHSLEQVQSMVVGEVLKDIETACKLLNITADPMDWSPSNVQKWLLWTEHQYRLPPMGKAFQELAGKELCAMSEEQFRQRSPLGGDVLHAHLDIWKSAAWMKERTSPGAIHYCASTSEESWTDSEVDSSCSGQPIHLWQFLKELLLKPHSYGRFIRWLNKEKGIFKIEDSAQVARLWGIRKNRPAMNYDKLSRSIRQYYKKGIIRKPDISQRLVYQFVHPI
The method, boiled down: as §1

For another assay, the target named is T5, ETV7 (Homo sapiens, UniProt Q9Y603 1-341).
T5 sequence: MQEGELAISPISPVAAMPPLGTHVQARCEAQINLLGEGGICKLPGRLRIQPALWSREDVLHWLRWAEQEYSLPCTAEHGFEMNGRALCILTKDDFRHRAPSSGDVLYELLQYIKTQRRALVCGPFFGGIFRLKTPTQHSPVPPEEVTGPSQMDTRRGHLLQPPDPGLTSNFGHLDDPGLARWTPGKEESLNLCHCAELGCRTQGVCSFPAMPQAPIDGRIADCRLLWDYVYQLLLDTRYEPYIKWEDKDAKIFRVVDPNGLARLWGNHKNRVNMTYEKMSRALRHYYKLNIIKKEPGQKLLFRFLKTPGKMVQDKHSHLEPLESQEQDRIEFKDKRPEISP
The method, boiled down: as §1

Another assay concerns the target T6, ELF5 (Homo sapiens, UniProt Q9UKW6-2 1-255).
T6 sequence: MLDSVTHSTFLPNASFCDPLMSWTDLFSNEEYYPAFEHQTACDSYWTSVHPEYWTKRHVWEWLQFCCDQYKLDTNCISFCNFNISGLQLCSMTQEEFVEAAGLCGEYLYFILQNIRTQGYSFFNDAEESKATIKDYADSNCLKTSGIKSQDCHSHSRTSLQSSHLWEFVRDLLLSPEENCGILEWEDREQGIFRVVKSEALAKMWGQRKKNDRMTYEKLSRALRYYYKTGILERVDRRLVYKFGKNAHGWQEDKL
The method, boiled down: as §1

A further assay concerns the target T7, ETV3 (Homo sapiens, UniProt P41162-2 1-143).
T7 sequence: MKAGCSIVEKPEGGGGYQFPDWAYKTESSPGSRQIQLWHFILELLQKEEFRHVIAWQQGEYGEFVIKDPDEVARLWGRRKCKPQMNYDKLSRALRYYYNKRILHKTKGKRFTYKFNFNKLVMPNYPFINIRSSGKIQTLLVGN
The method, boiled down: as §1

For another assay, the target named is ETV6 (Homo sapiens, UniProt P41212 1-452). The method, boiled down:
as §1

Chain of ETV6 (P41212 whole entry): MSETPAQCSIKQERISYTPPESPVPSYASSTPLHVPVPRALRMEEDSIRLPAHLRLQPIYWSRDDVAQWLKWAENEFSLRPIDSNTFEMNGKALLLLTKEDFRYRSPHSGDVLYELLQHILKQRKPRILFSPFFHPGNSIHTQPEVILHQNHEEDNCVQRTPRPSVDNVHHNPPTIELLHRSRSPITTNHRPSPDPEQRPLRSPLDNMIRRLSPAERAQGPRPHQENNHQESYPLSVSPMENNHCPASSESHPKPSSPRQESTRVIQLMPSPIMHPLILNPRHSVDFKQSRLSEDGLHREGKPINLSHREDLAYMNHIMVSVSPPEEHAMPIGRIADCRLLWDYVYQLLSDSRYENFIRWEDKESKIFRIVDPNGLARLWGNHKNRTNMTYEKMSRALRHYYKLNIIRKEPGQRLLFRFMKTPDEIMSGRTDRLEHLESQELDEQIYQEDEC

Take AGATGA: the binding signal is 1.18 fold enrichment (6-mer frequency, TF over GST control) with ERF; 1.01 fold enrichment (6-mer frequency, TF over GST control) with ETV3L; 1.05 fold enrichment (6-mer frequency, TF over GST control) with ETS2; 1.14 fold enrichment (6-mer frequency, TF over GST control) with SPDEF; 1.15 fold enrichment (6-mer frequency, TF over GST control) with ETV7; 1.05 fold enrichment (6-mer frequency, TF over GST control) with ELF5. The binding signal in the assay with ETV3 is 1.1 fold enrichment (6-mer frequency, TF over GST control); with ETV6, 1.13 fold enrichment (6-mer frequency, TF over GST control).

In the case of AGCGAC, the binding signal in the assay with ERF is 1.32 fold enrichment (6-mer frequency, TF over GST control); in the assay with ETV3L, 1.13 fold enrichment (6-mer frequency, TF over GST control); in the assay with ETS2 it was 1.15 fold enrichment (6-mer frequency, TF over GST control); with SPDEF, 1.01 fold enrichment (6-mer frequency, TF over GST control); with ETV7 it was 1.22 fold enrichment (6-mer frequency, TF over GST control); with ELF5, 1.2 fold enrichment (6-mer frequency, TF over GST control). In addition, the binding signal with ETV3 was 1.14 fold enrichment (6-mer frequency, TF over GST control); with ETV6, 1.17 fold enrichment (6-mer frequency, TF over GST control).

For TGTGCC, the binding signal in the assay with ERF was 1.01 fold enrichment (6-mer frequency, TF over GST control); in the assay with ETV3L it was 1.19 fold enrichment (6-mer frequency, TF over GST control); with ETS2, 1.07 fold enrichment (6-mer frequency, TF over GST control); in the assay with SPDEF it was 1.17 fold enrichment (6-mer frequency, TF over GST control); with ETV7, 1.04 fold enrichment (6-mer frequency, TF over GST control); with ELF5, 1.05 fold enrichment (6-mer frequency, TF over GST control). In addition, the binding signal with ETV3 is 1.13 fold enrichment (6-mer frequency, TF over GST control); in the assay with ETV6, 1.21 fold enrichment (6-mer frequency, TF over GST control).

TACCGC: the binding signal is 1.1 fold enrichment (6-mer frequency, TF over GST control) in the assay with ERF; 1.14 fold enrichment (6-mer frequency, TF over GST control) with ETV3L; 1.05 fold enrichment (6-mer frequency, TF over GST control) with ETS2; 1.17 fold enrichment (6-mer frequency, TF over GST control) in the assay with SPDEF; 1.13 fold enrichment (6-mer frequency, TF over GST control) in the assay with ETV7; 1.08 fold enrichment (6-mer frequency, TF over GST control) with ELF5. Also, the binding signal with ETV3 is 1.12 fold enrichment (6-mer frequency, TF over GST control); with ETV6, 1.04 fold enrichment (6-mer frequency, TF over GST control).

Consider CATAAC, for which the binding signal is 1.12 fold enrichment (6-mer frequency, TF over GST control) in the assay with ERF; 1.18 fold enrichment (6-mer frequency, TF over GST control) with ETV3L; 1.19 fold enrichment (6-mer frequency, TF over GST control) with ETS2; 1.15 fold enrichment (6-mer frequency, TF over GST control) with SPDEF; 1.18 fold enrichment (6-mer frequency, TF over GST control) in the assay with ETV7; 1.15 fold enrichment (6-mer frequency, TF over GST control) with ELF5. The binding signal in the assay with ETV3 is 1.17 fold enrichment (6-mer frequency, TF over GST control); in the assay with ETV6, 1.23 fold enrichment (6-mer frequency, TF over GST control).

As for AAAAGG, the binding signal is 1.08 fold enrichment (6-mer frequency, TF over GST control) in the assay with ERF; 1.1 fold enrichment (6-mer frequency, TF over GST control) in the assay with ETV3L; 1.11 fold enrichment (6-mer frequency, TF over GST control) with ETS2; 1.07 fold enrichment (6-mer frequency, TF over GST control) with SPDEF; 1.16 fold enrichment (6-mer frequency, TF over GST control) in the assay with ETV7; 1.21 fold enrichment (6-mer frequency, TF over GST control) with ELF5. The binding signal was 1.13 fold enrichment (6-mer frequency, TF over GST control) in the assay with ETV3 and 1.19 fold enrichment (6-mer frequency, TF over GST control) in the assay with ETV6.
